# Screens: PubChem BioAssay, National Center for Advancing Translational Sciences (NCATS)
# LASV entry inh = inhibitors of Lassa virus binding or cell entry; Lassa virus pseudotype entry inhibition, cell reporter; Potency, µM (series often up to 37.9 µM), actives largely listed as inhibitors; hit rate 1.2% among 300,000; AID 540256; calls by dose curve; tested in HEK293 cells; further: nearly all actives have a fitted effect of over 50% in size
# HCV inhibitor = inhibitors of hepatitis C virus infection; Huh7.5.1 HCVcc-Cre infection, luciferase reporter, 44 h; hit rate 3.4% among 340,000; Potency, µM (top dose mostly 41.8 µM), most hits filed as inhibitors; active means well fitted inhibition curve with a large enough effect; inconclusive means small, poorly fitted or top-dose-only effect, or another doubt; inactive means no such curve, though single readings can be large or run the other way
#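 HCVcc-Cre virus at an moi near 0.5 was added right after compound to cells cultured 4 h from seeding (1,000 cells/well). Luciferase activity was determined 44 h later, 15 min after substrate addition at RT.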
# MARV entry inh = Marburg virus entry inhibition; Potency, µM (top dose mostly 37.8 µM), most hits filed as inhibitors; Marburg virus pseudotyped entry inhibition, cell reporter; hit rate 1.8% among 300,000; calls by dose curve; tested in HEK293 cells
# FMDV antiviral = antivirals against foot and mouth disease virus | FMDV antiviral cell-based qHTS | Potency, µM (titrated, usually from 57.9 µM), usual class: inhibitors | hit rate 1.2% among 410,000 | AID 1159524; calls by dose curve; tested in HEK293T cells; further: read-out not given here; nearly all actives have a fitted effect of over 45% in size
# HCMV inh = blocks human cytomegalovirus replication | HFF cells, HCMV-luciferase reporter, 72 h; stronger effect = lower value | activity change, negative = inhibition, % at 57.5 µM | hit rate 4.5% among 410,000 | AID 1259415; in the data active means activity change below about -60%; inconclusive means no clear call, values can overlap the other calls; inactive means above about -39%
#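 Screen run at 2 compound doses on HFFs infected with reporter HCMV, MOI 1 PFU/cell. Luciferase activity from cell lysates at 72 h post infection gave inhibition relative to buffer-only and Salinomycin wells.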
# Numbers stand for hits; i = inactive; ? = inconclusive; nt = no result shown; + = active, no number; ! = a repeat was not active. Rows were chosen to be rich in hits. Some 7.9% of all compounds tested hit in one or more screens of this group.
SMILES,LASV entry inh,HCV inhibitor,MARV entry inh,FMDV antiviral,HCMV inh
CC(=O)Nc1ccc(Nc2nc(-c3sc(NC(C)=O)nc3C)cs2)cc1,?,11µM,3.2µM,i,i
CN1CCc2c(sc3ncn4nc(-c5ccccc5O)nc4c23)C1,nt,i,nt,nt,nt
CCOc1ccc(CN2CCN(c3ncnc4scc(-c5ccccc5)c34)CC2)cc1,i,?,i,?,i
Cc1ccc(/C=C2\Oc3cc(OC(=O)N4CCOCC4)ccc3C2=O)cc1,i,i,i,i,i
Cn1cc(/C=C/c2cc[n+](C)cc2)c2cc(F)ccc21,?,0.562µM,?,?,nt
COC(=O)c1[nH]c2ccccc2c1NC(=O)Oc1ccccc1,i,i,i,i,i
CC(=O)Nc1nc2cc3c(cc2s1)OCO3,nt,i,nt,i,i
CCN(CC)CCOC(=O)c1ccc(NC(=O)CCCN2C(=O)S/C(=C/c3ccc(OC)cc3)C2=S)cc1,?,14µM,?,3.5µM,nt
Cc1cccc(CNC(=O)c2cnn(-c3nccc(-c4ccccc4F)n3)c2C)n1,nt,nt,nt,i,nt
CN(C)c1ncnc2c1ccn2C1OC(CO)C(O)C1O (stereo not given),3.5µM,?,2.2µM,i,-98
O=C1/C(=C/c2cccc(Cl)c2)SC(=S)N1CCC(=O)N1CCCCC1CCO (stereo not given),nt,i,nt,i,-82
CC(=O)N(Cc1ccc(F)cc1)C1=C(NCCc2ccccc2)C(=O)c2ccccc2C1=O,7.08µM,10µM,?,25.1µM,-99.8
COc1cc(NC(=O)c2cc3nc(-c4ccccc4)cc(-c4ccccc4)n3n2)c(OC)cc1Cl,i,nt,nt,i,i
CCCc1nnc(NC(=O)c2nc(S(=O)(=O)Cc3cccc(C)c3)ncc2Cl)s1,nt,?,nt,28µM,-101
CCc1cccc(C)c1NC(=O)CCn1c(=O)c2cccn2c2ccccc21,?,nt,nt,i,?
C(=C\c1nc(-c2ccccc2)oc1Nc1ccc2ccccc2c1)/c1ccccc1,nt,nt,i,nt,nt
COc1ccccc1C(=O)COC(=O)c1cc(S(=O)(=O)N2CCCCC2)ccc1N1CCOCC1,i,i,i,i,i
O=C(Nc1ccc(Cl)c(C(F)(F)F)c1)NC1CC2CCCC(C1)N2Cc1ccccc1 (stereo not given),?,25.1µM,8.91µM,?,?
Cc1cc(/C=c2/sc3nc4ccccc4n3c2=O)c(C)n1-c1ccccn1,0.21µM,?,?,0.032µM,-101
COc1ccc(NC2Oc3cc4c(cc3C(c3cc(OC)c(OC)c(OC)c3)C2C)OCO4)cc1 (stereo not given),?,?,?,i,-77
COc1ccc(-c2nc3n(c(=O)c2C#N)CCCS3)cc1,i,?,i,i,i
CC1(C)C(=O)C=CC(=O)C(C)(C)C(=O)C=CC(=O)C(C)(C)C2=CC=C(O2)C(C)(C)C(=O)C=CC1=O,i,?,?,7.9µM,i
Cc1ccccc1-c1nnc(SCC(=O)Nc2cccnc2Cl)o1,2µM,i,?,i,i
CNC(=O)[C@@H]1C[C@H](NC2CCCCCCC2)CN1Cc1cccc(OC)c1OC,nt,nt,nt,i,nt
Cc1nc(NC(=O)c2cccc(Cl)c2)sc1C(=O)N1CCCCC1,nt,i,nt,i,?
SMILES,LASV entry inh,HCV inhibitor,MARV entry inh,FMDV antiviral,HCMV inh
Cn1c(CN2CCCCC2)nc2cc(NC(=O)c3ccccc3Cl)ccc21,i,?,?,?,?
CC(=NCc1ccco1)c1c(C)[nH]n(-c2nc3ccccc3s2)c1=O,?,i,?,?,i
O=[N+]([O-])c1ccccc1/C=N/Nc1nccnc1Cl,?,i,?,i,i
Cc1ccc(-n2nc(C)c(NC(=O)CCl)c2C)cc1C,11µM,3.5µM,?,i,-103
COc1cccc(/C=C2\SC(=O)N(CCC(=O)NNC(=O)c3cccc(Cl)c3)C2=O)c1,1.6µM,?,i,i,i
CN(C)CCC=C1c2ccccc2CCc2ccccc21,9.2µM,?,12µM!,?,?
CCc1cc(C(=O)OC)c(NC(=O)CSc2nccn2C)s1,i,10µM,i,i,i
CCN(C[C@H]1N[C@@](Cc2ccccc2)(C(=O)OC)[C@H]2C(=O)N(Cc3ccccc3)C(=O)[C@@H]12)C(=O)Nc1ccc(C)cc1,nt,?,nt,i,i
O=C(c1cc(-c2ccccc2)n[nH]1)N1CCc2c([nH]c3ccccc23)C1c1ccccn1 (stereo not given),?,?,5.62µM,i,i
CCN(CC)S(=O)(=O)c1cccc(NC(=O)COc2ccc(F)cc2Br)c1,i,11.2µM,?,?,i
Cn1c(CN2CCCCC2)nc2cc(NC(=O)c3ccc(F)cc3)ccc21,?,10µM,?,?,-62
CCCCNC(=O)C(C)(C)n1cc(NC(=O)c2cc(C)oc2C)cn1,nt,nt,nt,nt,i
COc1ccc(N2CCN(C(=O)CN(C)S(=O)(=O)c3cccs3)CC2)cc1,i,i,i,i,-100!
OCCC1CN(Cc2ccc3c(c2)CCO3)CCN1C1CCCC1 (stereo not given),i,i,i,i,-74
Cc1ccc(NC(=O)c2ccc(F)c(S(=O)(=O)NCCc3ccccc3)c2)cc1F,?,nt,nt,i,-75
O=C(Nc1cccc(C(F)(F)F)c1)Nc1ccon1,nt,i,nt,i,nt
NC(=O)N/N=C/C=C/c1ccc(F)cc1,i,i,i,i,i
CCCCNc1c(-c2ccc(OC)c(SC(C)CC)c2)nc2ccc(C)cn12 (stereo not given),nt,?,nt,31.6µM,-63.2!
COc1cc(OC)cc(-c2nc(-c3ccc4c(c3)[nH]c(=O)n4C)no2)c1,i,nt,nt,i,i
Cc1ccc(C(=O)Nc2ccccc2C(=O)Nc2ccccn2)cc1Cl,i,?,12.6µM,i,i
c1ccc2oc(-c3[nH]ncc3CN3CCSCC3)cc2c1,i,i,?,i,i
CCCn1nc([N+](=O)[O-])c(C(C#N)c2nc3ccccc3s2)c(Cl)c1=O (stereo not given),i,?,?,?,-90
Cc1cc(N2CCCCCC2)nc(-c2ccccc2O)n1,?,12.6µM,?,i,i
Cc1cc(C)c2c(N)c3cccc(C)c3nc2n1,?,12.6µM,3.66µM,i,-98.9
COc1ccc(S(=O)(=O)N2CCOCC2)cc1NC(=O)c1cc2c(s1)CCCC2,i,i,?,i,-69
SMILES,LASV entry inh,HCV inhibitor,MARV entry inh,FMDV antiviral,HCMV inh
N#Cc1ccc(Nc2nc(-c3ccccc3)cs2)cc1,nt,nt,nt,i,i
O=C1C=C(Nc2cccnc2)c2ccccc2C1=O,?,12.6µM,?,?,i
COc1ccc(CCN(C)Cc2cccc3ccccc23)cc1OC,nt,i,nt,i,i
COc1ccccc1OCC(=O)Nc1cc(S(=O)(=O)N2CCOCC2)ccc1N1CCCCC1,?,13µM,?,i,i
O=C(NCCC1=CCCCC1)c1cc(S(=O)(=O)N2CCOCC2)c(Cl)cc1Cl,i,i,i,i,i
CCCC(=O)Nc1sc(C)c(-c2ccc(C(C)CC)cc2)c1C#N (stereo not given),?,i,i,i,i
O=C(COc1ccc(F)cc1Cl)Nc1cc(S(=O)(=O)N2CCOCC2)ccc1N1CCCCC1,?,?,?,i,i
